This is an account of results in article PMC4081100, “A DNA-binding-site landscape and regulatory network analysis for NAC transcription factors in Arabidopsis thaliana”.

Holding throughout (test): universal protein binding microarray (PBM); transcription factors of Arabidopsis thaliana; high values mean tight binding
Common to all, as to conditions: protein: recombinant; tags: GST; chain copies: 2; dsDNA, one strand shown

One assay has as its target T1, GST-ANAC092(1-176) (Arabidopsis thaliana, UniProt Q9FKA0 1-176).
T1 sequence: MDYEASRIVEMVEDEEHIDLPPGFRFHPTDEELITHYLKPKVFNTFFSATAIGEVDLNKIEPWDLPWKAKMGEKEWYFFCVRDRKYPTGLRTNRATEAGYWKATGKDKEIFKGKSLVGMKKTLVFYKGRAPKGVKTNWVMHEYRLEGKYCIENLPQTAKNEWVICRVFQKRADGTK
The procedure, abridged:
(§1)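 For zinc-finger proteins, zinc acetate was added while GST-tagged NAC-domain, full-length or DNA-binding-domain proteins were induced in cells. Purification used glutathione–Sepharose 4B, and quantification used A280 or anti-GST western blot. Custom all-10-mer Agilent 4 × 180K arrays, made double-stranded by primer extension, each received a protein at 200 to 500 nM final in duplicate. Scoring covered gapped and ungapped 8-mers, with binding given as the normalised enrichment score (E-score).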

The next assay has as its target GST-NTL6(1-168) (Arabidopsis thaliana, UniProt Q9SCK6 1-168). The method in brief: as §1
The next assay has as its target T2, GST-ANAC019 NAC domain (Arabidopsis thaliana, UniProt Q9C932 14-162).
T2 sequence: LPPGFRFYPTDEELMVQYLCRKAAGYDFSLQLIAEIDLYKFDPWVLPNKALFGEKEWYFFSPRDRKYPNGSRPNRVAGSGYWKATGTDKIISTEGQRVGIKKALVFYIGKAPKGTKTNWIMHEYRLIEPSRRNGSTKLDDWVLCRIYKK
The method in brief:
as §1

For the next assay, the target named is T3, GST-ANAC055(1-171) (Arabidopsis thaliana, UniProt Q9LDY8 1-171).
T3 sequence: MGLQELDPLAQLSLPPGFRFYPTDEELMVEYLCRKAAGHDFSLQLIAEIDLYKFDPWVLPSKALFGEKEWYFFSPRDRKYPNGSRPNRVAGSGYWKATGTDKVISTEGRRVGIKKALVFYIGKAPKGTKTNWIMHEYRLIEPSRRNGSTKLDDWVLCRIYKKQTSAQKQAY
The method in brief:
as §1

Assay [1] deals with T4, GST-ANAC092(1-285) full length (Arabidopsis thaliana, UniProt Q9FKA0 1-285).
T4 sequence: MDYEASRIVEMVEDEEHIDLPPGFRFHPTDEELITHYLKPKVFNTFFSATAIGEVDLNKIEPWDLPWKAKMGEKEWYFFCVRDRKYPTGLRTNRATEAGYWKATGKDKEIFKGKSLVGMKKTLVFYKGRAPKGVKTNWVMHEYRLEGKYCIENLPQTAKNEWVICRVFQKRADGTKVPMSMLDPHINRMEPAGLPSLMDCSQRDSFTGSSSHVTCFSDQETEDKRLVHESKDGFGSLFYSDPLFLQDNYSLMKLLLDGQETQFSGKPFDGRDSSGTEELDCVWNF
The procedure, abridged:
as §1

In another assay the target is T5, GST-NST2(1-184) (Arabidopsis thaliana, UniProt Q9M274 1-184).
T5 sequence: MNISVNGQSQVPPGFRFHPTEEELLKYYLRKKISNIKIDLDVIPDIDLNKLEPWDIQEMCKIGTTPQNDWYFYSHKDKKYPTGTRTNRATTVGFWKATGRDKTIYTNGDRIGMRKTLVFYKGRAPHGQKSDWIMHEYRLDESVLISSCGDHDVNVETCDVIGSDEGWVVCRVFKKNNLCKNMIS
The procedure, abridged:
as §1

The target in another assay is T6, GST-NTL8 NAC domain (Arabidopsis thaliana, UniProt Q9XIN7 14-156).
T6 sequence: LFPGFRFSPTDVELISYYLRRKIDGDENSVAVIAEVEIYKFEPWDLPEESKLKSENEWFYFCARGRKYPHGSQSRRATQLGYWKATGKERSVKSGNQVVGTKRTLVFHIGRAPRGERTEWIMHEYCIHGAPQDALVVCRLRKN
The procedure, abridged:
as §1

For the next assay, the target named is T7, GST-SND1(1-203) (Arabidopsis thaliana, UniProt Q9LPI7 1-203).
T7 sequence: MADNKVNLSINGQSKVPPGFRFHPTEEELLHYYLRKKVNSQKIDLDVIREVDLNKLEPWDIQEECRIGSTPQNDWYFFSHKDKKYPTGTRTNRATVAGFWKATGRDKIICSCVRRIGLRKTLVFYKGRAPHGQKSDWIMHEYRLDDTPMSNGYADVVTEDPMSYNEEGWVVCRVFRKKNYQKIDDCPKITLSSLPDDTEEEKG
The method in brief: as §1

The target in a further assay is T8, GST-VND3 NAC domain (Arabidopsis thaliana, UniProt Q9FH59 12-162).
T8 sequence: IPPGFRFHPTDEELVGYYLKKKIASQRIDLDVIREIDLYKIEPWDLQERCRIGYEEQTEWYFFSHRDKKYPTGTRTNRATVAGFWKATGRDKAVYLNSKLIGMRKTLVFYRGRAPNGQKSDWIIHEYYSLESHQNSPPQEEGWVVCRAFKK
The method in brief: as §1

The target of another assay is T9, GST-VND7 NAC domain (Arabidopsis thaliana, UniProt Q9C8W9 9-158).
T9 sequence: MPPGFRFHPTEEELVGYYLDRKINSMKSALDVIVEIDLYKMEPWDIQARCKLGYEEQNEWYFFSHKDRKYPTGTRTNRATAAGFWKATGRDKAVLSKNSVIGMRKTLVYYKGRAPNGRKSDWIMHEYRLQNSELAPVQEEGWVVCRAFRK
The procedure, abridged:
as §1

The next assay has as its target T10, GST-ATAF1 NAC domain (Arabidopsis thaliana, UniProt Q39013 7-158).
T10 sequence: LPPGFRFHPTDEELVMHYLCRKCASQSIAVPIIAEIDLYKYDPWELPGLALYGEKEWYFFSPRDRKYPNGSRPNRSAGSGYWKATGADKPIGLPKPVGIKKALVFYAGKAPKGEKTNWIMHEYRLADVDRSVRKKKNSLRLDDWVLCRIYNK
The method in brief:
as §1

For a further assay, the target named is T11, GST-NAP(1-166) (Arabidopsis thaliana, UniProt O49255 1-166).
T11 sequence: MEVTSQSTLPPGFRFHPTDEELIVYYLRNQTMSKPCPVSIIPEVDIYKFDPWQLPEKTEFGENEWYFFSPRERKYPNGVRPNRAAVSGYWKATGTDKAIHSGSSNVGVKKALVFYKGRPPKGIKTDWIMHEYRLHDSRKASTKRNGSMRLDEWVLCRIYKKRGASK
The method in brief:
as §1

Sequence of GST-NTL6(1-168) (Q9SCK6 1-168): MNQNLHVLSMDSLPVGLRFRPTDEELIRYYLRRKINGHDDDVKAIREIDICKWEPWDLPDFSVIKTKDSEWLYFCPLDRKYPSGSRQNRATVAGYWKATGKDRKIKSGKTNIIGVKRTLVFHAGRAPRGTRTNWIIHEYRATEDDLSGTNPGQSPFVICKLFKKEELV

On to CAAGCAAC, for which the binding signal with GST-ANAC092(1-176) worked out at 0.426 E-score; with GST-NTL6(1-168), 0.239 E-score; with GST-ANAC019 NAC domain it was 0.1 E-score; in the assay with GST-ANAC055(1-171) it was 0.139 E-score; in assay [1] it was 0.442 E-score; with GST-NST2(1-184), 0.311 E-score. Besides, the binding signal with GST-NTL8 NAC domain worked out at 0.13 E-score; with GST-SND1(1-203) it was 0.435 E-score; with GST-VND3 NAC domain, 0.164 E-score; with GST-VND7 NAC domain it was 0.139 E-score.

ACCTTAAC: the binding signal in the assay with GST-ANAC092(1-176) came to 0.126 E-score; in the assay with GST-NTL6(1-168), 0.415 E-score; with GST-ANAC055(1-171), 0.156 E-score; with GST-ATAF1 NAC domain it was 0.155 E-score; in [1] it was 0.147 E-score; with GST-NST2(1-184), 0.154 E-score. Besides, the binding signal with GST-NTL8 NAC domain was 0.16 E-score; in the assay with GST-SND1(1-203) it was 0.13 E-score; in the assay with GST-VND3 NAC domain it was 0.156 E-score; with GST-VND7 NAC domain it was 0.077 E-score.

On to ATAGCGTA, for which the binding signal worked out at 0.437 E-score with GST-ANAC092(1-176); 0.0935 E-score with GST-NTL6(1-168); 0.136 E-score in the assay with GST-ANAC055(1-171); 0.165 E-score in the assay with GST-ATAF1 NAC domain; 0.438 E-score in assay [1]; 0.128 E-score with GST-NAP(1-166). Further, the binding signal in the assay with GST-NST2(1-184) was 0.355 E-score; in the assay with GST-SND1(1-203) it was 0.476 E-score; in the assay with GST-VND3 NAC domain it was 0.137 E-score; with GST-VND7 NAC domain, 0.254 E-score.

On to TAAGGAAA, for which the binding signal came to 0.212 E-score with GST-ANAC092(1-176); 0.478 E-score in the assay with GST-NTL6(1-168); 0.109 E-score with GST-ANAC055(1-171); 0.157 E-score with GST-ATAF1 NAC domain; 0.252 E-score in assay [1]; 0.0748 E-score in the assay with GST-NAP(1-166). Moreover, the binding signal with GST-NST2(1-184) turned out to be 0.152 E-score; in the assay with GST-NTL8 NAC domain, 0.424 E-score; with GST-SND1(1-203) it was 0.334 E-score; with GST-VND3 NAC domain it was 0.16 E-score; in the assay with GST-VND7 NAC domain it was 0.0908 E-score.

Take CTAAGCAA: the binding signal in the assay with GST-ANAC092(1-176) was 0.201 E-score; in the assay with GST-NTL6(1-168), 0.461 E-score; with GST-ANAC019 NAC domain it was 0.0628 E-score; in assay [1] it was 0.314 E-score; with GST-NST2(1-184) it was 0.272 E-score; with GST-NTL8 NAC domain it was 0.254 E-score. For the same sequence, the binding signal with GST-SND1(1-203) worked out at 0.473 E-score; in the assay with GST-VND3 NAC domain, 0.134 E-score; with GST-VND7 NAC domain, 0.184 E-score.

With GTGGAGTA, the binding signal with GST-ANAC092(1-176) came to 0.275 E-score; with GST-NTL6(1-168) it was 0.0723 E-score; in the assay with GST-ANAC055(1-171), 0.0843 E-score; in the assay with GST-ATAF1 NAC domain it was 0.217 E-score; in assay [1], 0.332 E-score; with GST-NAP(1-166), 0.0918 E-score. The binding signal worked out at 0.242 E-score in the assay with GST-NST2(1-184), 0.402 E-score with GST-SND1(1-203), 0.0649 E-score in the assay with GST-VND3 NAC domain and 0.15 E-score in the assay with GST-VND7 NAC domain.

Turning to GTAGCGTA, the binding signal with GST-ANAC092(1-176) came to 0.427 E-score; with GST-NTL6(1-168), 0.111 E-score; in the assay with GST-ANAC055(1-171), 0.205 E-score; with GST-ATAF1 NAC domain, 0.288 E-score; in assay [1], 0.47 E-score; with GST-NAP(1-166), 0.27 E-score. Also, the binding signal with GST-NST2(1-184) was 0.381 E-score; in the assay with GST-SND1(1-203), 0.489 E-score; with GST-VND3 NAC domain, 0.239 E-score; with GST-VND7 NAC domain, 0.267 E-score.

For CAAGCAAG, the binding signal in the assay with GST-ANAC092(1-176) is 0.369 E-score; with GST-NTL6(1-168), 0.235 E-score; with GST-ANAC019 NAC domain it was 0.163 E-score; with GST-ANAC055(1-171) it was 0.0997 E-score; with GST-ATAF1 NAC domain, 0.0612 E-score; in [1], 0.419 E-score. The binding signal with GST-NST2(1-184) turned out to be 0.265 E-score; in the assay with GST-NTL8 NAC domain, 0.111 E-score; with GST-SND1(1-203), 0.395 E-score; with GST-VND3 NAC domain, 0.0934 E-score; in the assay with GST-VND7 NAC domain, 0.14 E-score.
